# Experimental data published in PubChem BioAssay AID2796 (The Scripps Research Institute Molecular Screening Center, 2010).
# Out of some 320,000 compounds screened, about 8,000 (2.5%) were called active. Only a selection was taken, and actives are over-represented in it overall. A number with no mark means an inactive call. No stated cut-off is given here; in the data, active means activation above about 47%; inactive means the rest.
# Target: Aryl hydrocarbon receptor (Homo sapiens) (UniProt P35869)
# Sequence (P35869 whole entry, looked up): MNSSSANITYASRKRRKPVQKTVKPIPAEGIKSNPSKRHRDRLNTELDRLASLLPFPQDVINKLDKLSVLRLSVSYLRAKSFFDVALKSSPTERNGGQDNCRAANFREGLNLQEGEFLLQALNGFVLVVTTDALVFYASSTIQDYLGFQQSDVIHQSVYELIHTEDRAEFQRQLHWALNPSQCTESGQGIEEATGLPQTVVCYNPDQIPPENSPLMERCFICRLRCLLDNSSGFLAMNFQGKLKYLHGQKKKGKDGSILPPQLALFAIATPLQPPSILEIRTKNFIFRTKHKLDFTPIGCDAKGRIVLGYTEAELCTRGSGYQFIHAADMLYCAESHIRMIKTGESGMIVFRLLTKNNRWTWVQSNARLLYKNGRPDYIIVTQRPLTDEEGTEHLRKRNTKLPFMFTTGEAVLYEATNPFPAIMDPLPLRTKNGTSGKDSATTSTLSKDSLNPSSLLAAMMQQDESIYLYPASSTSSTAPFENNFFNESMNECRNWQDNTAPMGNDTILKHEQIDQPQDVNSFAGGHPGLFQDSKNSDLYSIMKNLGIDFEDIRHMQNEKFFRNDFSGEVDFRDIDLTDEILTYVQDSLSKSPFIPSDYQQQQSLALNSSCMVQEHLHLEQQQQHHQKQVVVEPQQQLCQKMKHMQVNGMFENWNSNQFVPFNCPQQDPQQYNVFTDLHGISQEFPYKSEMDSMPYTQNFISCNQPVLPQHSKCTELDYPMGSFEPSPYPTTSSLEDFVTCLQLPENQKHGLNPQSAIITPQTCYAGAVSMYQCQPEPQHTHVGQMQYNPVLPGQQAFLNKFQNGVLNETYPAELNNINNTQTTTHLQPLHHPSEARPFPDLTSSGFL
# Assay: AHR activators, primary screen, cell-based, luminescence, luciferase reporter, human (AID 2796);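 further: 0% = vehicle wells and 100% = reference agonist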
# Settings: AHR-responsive luciferase reporter cells, at 5 µM, active compounds read high
row,Compound,activation
1,Cc1ccc(C)c(N2CCN(C(=O)CCCn3c(=O)c4cccn4c4cccnc43)CC2)c1,6.45%
2,NS(=O)(=O)c1ccc(NC(=S)NC(=O)c2cccnc2)cc1,56.7% (active)
3,CC(OC(=O)CN1C(=O)c2ccccc2C1=O)C(=O)c1ccccc1 (configuration not stated),0.4%
4,CCc1cccc(C)c1NS(=O)(=O)c1cc(Br)cnc1N,3.17%
5,Cc1ccc(C(=O)OC2=CC(=O)CC(C)(C)C2)cc1,3.37%
6,Cn1c(=O)c2c(nc(N3CCOCC3)n2CCNC2=NCCC2)n(C)c1=O,-1.68%
7,O=C(Nc1ccccc1F)c1ccc2c(c1)OCO2,7.6%
8,Cc1nn(Cc2ccc(Cl)cc2)c(Cl)c1/C=N/NC(=O)CNc1ccccc1F,25%
9,O=C(CN1C(=O)NC(Cc2c[nH]c3ccccc23)C1=O)Nc1ccccc1C(F)(F)F (configuration not stated),-0.64%
10,Cc1nnc(NCCO)c2ccccc12,-2.09%
11,Cn1c(=O)c2c(ncn2CC(COCc2ccccc2Cl)OCc2ccccc2Cl)n(C)c1=O (configuration not stated),0.3%
12,O=C(COc1ccccc1)Nc1cc2c3c(c1)CC(=O)N3CCC2,8.04%
13,CCCCc1ccc(NC(=O)NCc2cccnc2)cc1,7.22%
14,O=C(CN1C(=O)NC2(CCCCCCC2)C1=O)NCc1ccc(F)cc1,2.09%
15,COc1ccccc1NC(=O)C1=C(C)NC(=O)NC1c1ccc(C)s1 (configuration not stated),5.73%
16,CCOC(=O)C1(Cc2ccccc2C)CCCN(C(=O)c2ccc(COC)o2)C1 (configuration not stated),20.8%
17,CC1CCN(C(=O)C2CCN(S(=O)(=O)N3CCC4(CC3)OCCO4)CC2)CC1,0.37%
18,CCn1c2ccccc2c2cc(NC(=O)CNC)ccc21,44.7%
19,Cc1cccc(N=C2NN=C(c3c[nH]c4ccccc34)CS2)c1,99.4% (active)
20,CCc1nn(CC(=O)N2CCN(c3cc(C)ccc3C)CC2)c(=O)c2cc3occc3n12,4.48%
21,O=C(CNC(=O)Cc1ccccc1)NCC(=O)OCC(=O)c1ccccc1Cl,22.1%
22,Nc1c(C(=O)NCc2ccccc2)sc2nc3c(cc12)C(=O)CCC3,2.82%
23,CCn1ccnc1CN(C)Cc1nc(-c2ccc3c(c2)OCO3)no1,86.7% (active)
24,COc1c(Cl)cc(C(=O)Nc2ccc(Cl)cn2)cc1Cl,67.2% (active)
25,CCc1ccc(NC(=O)C(=O)N/N=C(\C)CC(=O)NCCOC)cc1,8.77%

row,Compound,activation
1,CCCC(=O)Nc1nnc(CC(=O)OCC)s1,3.91%
2,CC(=O)c1cc(NC(=O)c2ccccc2)c(=O)oc1/C=C/N(C)C,60.3% (active)
3,COc1ccc(OC)c(N=Cc2c(O)[nH]c3ccccc23)c1,54.3% (active)
4,CC(C)(C)c1ccc(C(=O)NCc2ccco2)cc1,9.26%
5,CN(C)c1ccnc2sc(C(=O)c3ccccc3)c(N)c12,15.9%
6,CCOC(=O)CSc1nc2ccc(C)cc2[nH]1,1.6%
7,Cc1ccc(C2(C(F)(F)F)N=C3Sc4cc(C)cc(C)c4N3C(=O)N2)cc1 (configuration not stated),70.8% (active)
8,CCOC(=O)Cc1ncccc1C(=O)Nc1ccc(OC)cc1,2.4%
9,CCC(C)NC(=O)C1CCC(=O)N1Cc1ccc(C)cc1 (configuration not stated),4.04%
10,Cc1cc(F)ccc1S(=O)(=O)Nc1ccc(C(=O)N(C)Cc2ccco2)cc1,-1.13%
11,CC(OC(=O)CCCc1c[nH]c2ccccc12)C(=O)Nc1ccc(S(N)(=O)=O)cc1 (configuration not stated),0.81%
12,O=C(c1ccc(Cl)c([N+](=O)[O-])c1)N1CCN(c2ccccc2)CC1,2.09%
13,O=C(CCc1ccccc1)Nc1ncc([N+](=O)[O-])s1,6.21%
14,COC(=O)c1ccc(/C=N/N2C(C)CCCC2C)cc1 (configuration not stated),-0.9%
15,COc1cccc2sc(Nc3nc(C)c(C(C)=O)s3)nc12,67.4% (active)
16,Cn1c(Nc2cccc(Cl)c2)nc2ccccc21,-1.72%
17,NC(=O)CSc1c[nH]c2ccccc12,20.9%
18,CC[C@@]1(C(=O)OC)N[C@H](CN(C)C(C)=O)[C@@H]2C(=O)N(C)C(=O)[C@@H]21,-0.36%
19,COCCNC(=O)c1ccc(S(=O)(=O)c2ccc(Cl)cc2)c(NC(C)=O)c1,5.01%
20,CCCCOc1ccc(Cl)cc1CSc1nncn1N,1.19%
21,C=CCn1c(SCC(=O)Nc2ccc(NC(C)=O)cc2)nc2sc(C)c(C)c2c1=O,0.33%
22,CCOc1ccc(/C=N/NC(=O)C(C)Sc2ccccn2)cc1OCC (configuration not stated),4.44%
23,O=C(CCC(=O)N/N=C/c1ccc(Br)o1)N/N=C/c1ccc(Br)o1,4.48%
24,CCN(CC)S(=O)(=O)c1cccc(-c2n[nH]c(=S)n2/N=C/c2ccc(C(=O)OC)cc2)c1,5.2%
25,COc1ccc(OCc2cc(C(=O)N3CCCC3)no2)c2ccccc12,50.9% (active)

row,Compound,activation
1,CCOC(=O)C1CCN(C(=O)CN2C(=O)NC(C)(c3ccc4cc(OC)ccc4c3)C2=O)CC1 (configuration not stated),0.29%
2,CC(C)(C)c1cc(C(=O)NCc2cccnc2)ccn1,5.21%
3,Cc1cc(Br)ccc1NC(=O)CN(C)C(=O)CN1C(=O)NC2(CCCC2)C1=O,1.62%
4,O=C(Cc1cccs1)Nc1cccc(-c2nc3ccccc3[nH]2)c1,75.8% (active)
5,O=c1c2cc(-c3ccccc3)sc2nc2n1N=C(c1cccs1)CS2,58.8% (active)
6,CCCCNC(=O)Nc1c(C)cc(SC#N)cc1C,3.18%
7,c1csc(CN2CCN(Cc3cccs3)C2c2cccs2)c1,-2.12%
8,CCOC(=O)CCc1c(C)c(C#N)c2[nH]c3ccccc3n2c1=O,4.77%
9,CCOC(=O)c1ccc(NC(=O)Cc2cccs2)cc1,0.34%
10,COCCCNC(=S)N1CCCC(c2nc3cc(C)c(C)cc3[nH]2)C1 (configuration not stated),12.7%
11,Cc1cccc(N=C2SC(C)CN2C(=O)CN2C(=O)NC3(CCCC3)C2=O)c1 (configuration not stated),2.39%
12,C/C(=N\Nc1nc2ccccc2[nH]1)c1cccs1,43.1%
13,CCN1/C(=C\c2ccc3ccccc3[n+]2CC)Sc2cc(C)ccc21,-7.56%
14,O=C(c1c(F)cccc1F)N1CCN(c2ncc(Br)cn2)CC1,1.98%
15,C[C@@H]1NC(=O)c2cc([N+](=O)[O-])cc(F)c2NCCC[C@@H](C(N)=O)NC(=O)[C@H](CC(N)=O)NC1=O,-4.67%
16,CCc1ccccc1NC(=O)c1ccc2snnc2c1,0.7%
17,CC(C)n1ncc2c(C(=O)Nc3ccc(CC#N)cc3)cc(C3CC3)nc21,89.9% (active)
18,CC(=O)C1=C(O)C(=O)N(c2cccnc2)C1c1ccc([N+](=O)[O-])cc1 (configuration not stated),-2.61%
19,O=c1c(/C=N/O)coc2ccc(Cl)cc12,-0.55%
20,Cc1ccc2nc(SCc3cn4c(C)cc(C)nc4n3)[nH]c2c1,62.1% (active)
21,COc1ccc(C(C(=O)NCc2ccccc2)N(Cc2cccs2)C(=O)c2cnccn2)cc1 (configuration not stated),-1.35%
22,O=C(Nc1cccc(NC(=O)c2ccccc2[N+](=O)[O-])c1)c1ccccc1Cl,8.43%
23,CCc1nc(Nc2ccc(NC(C)=O)cc2)c2oc3ccccc3c2n1,5.36%
24,O=C(Nc1cccc(Br)c1)c1ccc2snnc2c1,106% (active)
25,CCOc1ccc(NC(=O)[C@H](C)NC(=O)C2CC(=O)N(c3ccc(OC)cc3)C2)cc1 (some centres not stated),1.62%

row,Compound,activation
1,Cc1nn2c3cc(N4CCOCC4)ccc3nc2c2ccccc12,144% (active)
2,Cc1ccc(NC(=O)CSCC(=O)Nc2sccc2C#N)cc1,25.5%
3,O=C(NNC(=S)NC(=O)c1cn(-c2ccccc2)nc1-c1ccccc1)c1ccncc1,12.3%
4,Cc1ccc2c(Cl)c(C(=O)NCCCn3ccnc3)sc2c1,55.7% (active)
5,CC(C)NS(=O)(=O)c1ccc(NC(=O)c2cccnc2)cc1,0.76%
6,CCN(CC)C(=O)COc1coc(CN2CCN(Cc3ccccc3)CC2)cc1=O,-1.36%
7,O=C(O)c1ccccc1-c1ccccc1C(=O)Nc1ccccc1Br,0.17%
8,Cc1cccc(N2CCN(C(=O)/C=C/c3ccco3)CC2)c1C,2.32%
9,C=CCn1c(CCNC(=O)c2cccs2)n[nH]c1=S,-2.49%
10,O=C(NNc1cc(Cl)cc(Cl)c1)c1c(F)cccc1Cl,10.2%
11,Cc1cc(C)c(/C=C2\C(=O)Nc3ccccc32)[nH]1,47% (active)
12,O=C(/C(=C/c1cccc(Cl)c1)c1nc2ccccc2[nH]1)c1ccccc1,44.8%
13,O=C(CCn1c(=S)[nH]c2cc3c(cc2c1=O)OCO3)NCc1ccc(Cl)cc1,-0.55%
14,CC(=O)Nc1cccc(Nc2nc(-c3cccs3)nc3ccccc23)c1,51.4% (active)
15,Cc1ccc(Cl)cc1NC(=O)C1CCCN(c2cnccn2)C1 (configuration not stated),80% (active)
16,COc1cccc(NC(=O)CSc2nnc(-c3cccnc3)o2)c1,29.8%
17,Cc1ccc(/C=N/NC(=O)Cn2nc(C)c(Br)c2C)o1,2.15%
18,N#CC1=C(N)Oc2c(sc3ccccc23)C1c1ccco1 (configuration not stated),74.7% (active)
19,COc1cnc(SCc2ccc(Cl)c(Cl)c2)nc1Cl,-1.43%
20,Cc1cc(OC(=O)c2ccc(Cl)cc2)cc(=O)n1C,-0.96%
21,O=C(Nc1ccc(Br)cc1F)C1CC(=O)N(C2CCCCC2)C1 (configuration not stated),0.73%
22,NS(=O)(=O)c1ccc2nc(NC(=O)CS(=O)(=O)c3ccc(F)cc3)sc2c1,8.79%
